Molecules are shown by their SMILES. Records with an inconclusive call do not appear. The source made the active and inactive calls. Unless noted, the call rests on the fitted dose curve; in most records, active means well fitted inhibition curve with a large enough effect; inconclusive means small, poorly fitted or top-dose-only effect; inactive means flat fitted curve, though single readings scatter.

Among the data in PubChem BioAssay (NCATS) are Potency values, retold here.

The nature of test [1]: S16 Schwann cell PMP22 intronic element beta-lactamase assay (AID 624044; calls by dose curve; further: nearly all actives have a fitted effect of over 15% in size). Put shortly: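 Beta-lactamase reporter under a PMP22 intronic regulatory element in stable S16 rat Schwann cells; 24 h compound exposure. 460 nm blue signal normalized between DMSO (0%) and potassium clavulanate, with 535 nm FRET tracking viability; curves classed by r2 and response.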
Another test has as its system AA1029. The test can be described thus: qHTS profiling for inhibitors of Plasmodium falciparum proliferation (AID 504749). Further: nearly all actives have a fitted effect of over 60% in size. Further: potency means the concentration at half of the fitted maximal effect. To be noted: P. falciparum in erythrocytes, SYBR Green DNA, 72 h; series mostly up to 12.8 µM. The procedure, abridged:
(§1)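 SYBR Green fluorescence (ex 485 nm, em 535 nm) reports parasite DNA after 72 h compound exposure of infected red cells at 0.3% parasitemia, 2.5% hematocrit; signal normalized to 0.29 uM artemisinin and vehicle wells.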

Another test has as its system ATS95. The test is described as above. The conditions noted are these: P. falciparum in erythrocytes, SYBR Green DNA, 72 h; series mostly up to 12.8 µM. Put shortly: as §1
A further test concerns C2A. The description is as above. To be noted: P. falciparum in erythrocytes, SYBR Green DNA, 72 h; series mostly up to 12.8 µM. The procedure, abridged: as §1
A further test concerns CP191. The test is described as above. To be noted: P. falciparum in erythrocytes, SYBR Green DNA, 72 h; series mostly up to 12.8 µM. Put shortly: as §1
The next test deals with CP192. The description is as above. The conditions noted are these: P. falciparum in erythrocytes, SYBR Green DNA, 72 h; series mostly up to 12.8 µM. Put shortly:
as §1

In a further test the test system is CP238. The description is as above. To be noted: P. falciparum in erythrocytes, SYBR Green DNA, 72 h; series mostly up to 12.8 µM. The procedure, abridged:
as §1

In the next test the test system is CP252. Described as above. The conditions noted are these: P. falciparum in erythrocytes, SYBR Green DNA, 72 h; series mostly up to 12.8 µM. Put shortly: as §1
For the next test, the system named is CP256. The description is as above. The conditions noted are these: P. falciparum in erythrocytes, SYBR Green DNA, 72 h; series mostly up to 12.8 µM. Put shortly:
as §1

For a further test, the system named is CP262. The description is as above. To be noted: P. falciparum in erythrocytes, SYBR Green DNA, 72 h; series mostly up to 12.8 µM. The procedure, abridged:
as §1

The test system of another test is CP305. The test is described as above. The conditions noted are these: P. falciparum in erythrocytes, SYBR Green DNA, 72 h; series mostly up to 12.8 µM. Put shortly: as §1
A further test has as its system CP329. Described as above. The conditions noted are these: P. falciparum in erythrocytes, SYBR Green DNA, 72 h; series mostly up to 12.8 µM. The procedure, abridged:
as §1

In the next test the test system is ECU. The test is described as above. The conditions noted are these: P. falciparum in erythrocytes, SYBR Green DNA, 72 h; series mostly up to 12.8 µM. The procedure, abridged:
as §1

The next test concerns FAB9. The description is as above. To be noted: P. falciparum in erythrocytes, SYBR Green DNA, 72 h; series mostly up to 12.8 µM. The procedure, abridged: as §1
The subject of another test is JCK. Described as above. The conditions noted are these: P. falciparum in erythrocytes, SYBR Green DNA, 72 h; series mostly up to 12.8 µM. The procedure, abridged: as §1
A further test has as its system N140. Described as above. To be noted: P. falciparum in erythrocytes, SYBR Green DNA, 72 h; series mostly up to 12.8 µM. Put shortly:
as §1

In another test the test system is PC15. Described as above. To be noted: P. falciparum in erythrocytes, SYBR Green DNA, 72 h; series mostly up to 12.8 µM. Put shortly: as §1
The next test deals with PC49. The test is described as above. To be noted: P. falciparum in erythrocytes, SYBR Green DNA, 72 h; series mostly up to 12.8 µM. The procedure, abridged:
as §1

Another test concerns TAB109. The description is as above. To be noted: P. falciparum in erythrocytes, SYBR Green DNA, 72 h; series mostly up to 12.8 µM. Put shortly: as §1
Another test deals with TAB165. The description is as above. The conditions noted are these: P. falciparum in erythrocytes, SYBR Green DNA, 72 h; series mostly up to 12.8 µM. Put shortly: as §1

Regarding `C[C@@H]1Cc2ccccc2N1NC(=O)c1ccc(Cl)c(S(N)=O)c1` (stereo partly drawn), the Potency entry (in [1]; with AA1029; in the test with ATS95; in the test on C2A; in the test on CP191; in the test on CP192) was “inactive” throughout. Also, the Potency entry in the test with CP238, with CP252, with CP256, in the test on CP262, with CP305 and in the test on CP329 was “inactive” throughout. For the same molecule, the Potency result in the test with ECU, with FAB9, in the test with JCK, in the test with N140, with PC15 and in the test with PC49 was “inactive” throughout. For the same molecule, the Potency result with TAB109 and in the test on TAB165 was “inactive” each time.

As for `CCC(=O)O[C@@]1(C(=O)SCF)[C@@H](C)C[C@H]2[C@@H]3C[C@@H](F)C4=CC(=O)C=C[C@@]4(C)[C@]3(F)[C@@H](O)C[C@]21C`, the Potency result (in [1]; with C2A; with CP192; with CP256; with CP262; in the test on CP305) was “inactive” throughout. The Potency entry in the test on CP329 and in the test on JCK was “inactive” each time. Besides, the Potency in the test with N140 is 3.98 µM (active); in the test with TAB165, 3.16 µM (active).

In the case of `C[C@@]12CC[C@H]3[C@@H](CCC4=CC(=O)CC[C@]43C)[C@H]1CC[C@H]2C(=O)CO`, the Potency entry (in [1]; with AA1029; with ATS95; in the test with C2A; with CP191; in the test on CP192) was “inactive” each time. Moreover, the Potency result with CP238, in the test with CP252, with CP256, in the test with CP262, in the test on CP305 and in the test on CP329 was “inactive” each time. The Potency entry with FAB9, with JCK, in the test on N140, with PC15, with PC49 and in the test with TAB109 was “inactive” in each case.

On to `NC(=O)c1ccc[n+]([C@@H]2O[C@H](COP(=O)([O-])OP(=O)(O)OC[C@H]3O[C@@H](n4cnc5c(N)ncnc54)[C@@H](O)[C@@H]3O)[C@@H](O)[C@@H]2O)c1`, for which the Potency result (in test [1]; in the test with AA1029; in the test with ATS95; with C2A; in the test with CP191; in the test with CP192) was “inactive” each time. Also, the Potency result in the test with CP238, in the test on CP252, in the test on CP256, with CP262, with CP305 and in the test with CP329 was “inactive” in each case. Also, the Potency result with ECU, in the test on FAB9, in the test on JCK, in the test with N140, in the test with PC15 and in the test on PC49 was “inactive” each time. Further, the Potency entry in the test with TAB109 and in the test on TAB165 was “inactive” each time.

With `NC(=O)c1cc[n+](CC2=C(C(=O)[O-])N3C(=O)[C@@H](NC(=O)Cc4cccs4)[C@@H]3SC2)cc1`, the Potency entry (in test [1]; in the test on AA1029; with ATS95; in the test with C2A; in the test on CP191; with CP192) was “inactive” in each case. For the same molecule, the Potency result in the test with CP238, in the test on CP252, in the test with CP256, with CP262, in the test with CP305 and in the test on CP329 was “inactive” in each case. The Potency entry in the test on ECU, with FAB9, in the test with JCK, with N140, with PC15 and in the test on PC49 was “inactive” each time. Further, the Potency entry in the test on TAB109 and in the test with TAB165 was “inactive” in each case.

Regarding `COCC(=O)Nc1c(I)c(C(=O)NC[C@@H](O)CO)c(I)c(C(=O)N(C)C[C@@H](O)CO)c1I`, the Potency entry (in test [1]; with AA1029; in the test with ATS95; with C2A; in the test on CP191; in the test on CP192) was “inactive” throughout. The Potency result in the test on CP238, with CP252, in the test on CP256, in the test on CP262, with CP305 and in the test on CP329 was “inactive” each time. Also, the Potency entry with ECU, with FAB9, in the test on JCK, with N140, in the test with PC15 and in the test with PC49 was “inactive” each time. Besides, the Potency entry with TAB109 and in the test with TAB165 was “inactive” each time.

For the molecule `Clc1ccc([C@H](Cn2ccnc2)OCc2csc3c(Cl)cccc23)c(Cl)c1`, the Potency result (in test [1]; with CP262) was “inactive” each time. The Potency in the test on ECU is 3.98 µM (active); with N140, 3.98 µM (active); in the test on TAB165, 2.24 µM (active).

In the case of `CCC[C@@H]1O[C@@H]2C[C@@H]3[C@H]4CCC5=CC(=O)C=C[C@@]5(C)[C@H]4[C@H](O)C[C@@]3(C)[C@@]2(C(=O)CO)O1`, the Potency entry (in [1]; in the test with CP262; in the test on CP305; with CP329) was “inactive” throughout. Further, the Potency with AA1029 is 11.2 µM (active); in the test on CP191, 11.2 µM (active); in the test on CP252, 11.2 µM (active); with CP256 it was 11.2 µM (active); in the test with ECU, 7.08 µM (active); in the test with TAB109, 7.94 µM (active). In addition, in the test with TAB165, the Potency is 11.2 µM (active).

As to `CC(=O)C[C@H](c1ccc([N+](=O)[O-])cc1)c1c(O)c2ccccc2oc1=O`, the Potency entry (in test [1]; in the test with AA1029; in the test with ATS95; in the test with C2A; in the test with CP191; with CP192) was “inactive” in each case. The Potency entry in the test with CP238, in the test with CP252, in the test with CP256, in the test on CP262, in the test on CP305 and in the test with CP329 was “inactive” in each case. Also, the Potency entry with ECU, with FAB9, with JCK, with N140, in the test on PC15 and in the test with PC49 was “inactive” each time. Also, the Potency result with TAB109 and with TAB165 was “inactive” in each case.

Consider `C[C@@H](C(=O)O)c1ccc(C(=O)c2ccccc2)s1`, for which the Potency result (in test [1]; in the test on AA1029; in the test on ATS95; in the test with C2A; in the test with CP191; with CP192) was “inactive” each time. The Potency entry with CP238, in the test on CP252, in the test with CP256, in the test on CP262, in the test on CP305 and with CP329 was “inactive” in each case. The Potency result with ECU, with FAB9, with JCK, in the test with N140, with PC15 and with PC49 was “inactive” throughout. Besides, the Potency entry in the test on TAB109 and in the test on TAB165 was “inactive” each time.

As for `CC[C@H]1NC(=O)c2cc(S(N)(=O)=O)c(Cl)cc2N1`, the Potency entry (in test [1]; with AA1029; in the test on ATS95; in the test on C2A; with CP191; with CP192) was “inactive” each time. The Potency result in the test with CP238, in the test with CP252, in the test on CP256, in the test with CP262, in the test on CP305 and with CP329 was “inactive” throughout. Moreover, the Potency result with ECU, in the test with FAB9, in the test with JCK, with N140, in the test on PC15 and in the test with PC49 was “inactive” throughout. Besides, the Potency result in the test with TAB109 and in the test with TAB165 was “inactive” in each case.

As to `CCCCC[C@H](O)/C=C\[C@@H]1[C@H](O)CC(=O)[C@@H]1CCCCCCC(=O)O`, the Potency entry with AA1029, with ATS95, in the test on C2A, in the test on CP191, with CP192 and in the test on CP238 was “inactive” in each case. The Potency entry in the test on CP252, in the test with CP256, with CP262, with CP305, in the test with CP329 and in the test with ECU was “inactive” each time. Also, the Potency result in the test on FAB9, with JCK, with N140, with PC15, in the test on PC49 and with TAB109 was “inactive” each time. In addition, the Potency entry in the test with TAB165 was “inactive”.
